m5-HT2A agonist – mouse Htr2a agonists via beta-arrestin recruitment, primary screen, cell-based, luminescence. 5-hydroxytryptamine receptor 2A (Mus musculus), P35363. CHO-K1 mHTR2A beta-arrestin complementation; percent of 30 µM serotonin response. activation, % at 7.6 µM. 0.66% of 360,000 active. AID 624169, 2012;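 active means activation above a run cutoff, the mean activation of all tested compounds plus 3 SD, cut at about 14% in these data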;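 further: 0% = plate median of compound wells and 100% = 30 µM serotonin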
Target sequence (P35363 whole entry, looked up): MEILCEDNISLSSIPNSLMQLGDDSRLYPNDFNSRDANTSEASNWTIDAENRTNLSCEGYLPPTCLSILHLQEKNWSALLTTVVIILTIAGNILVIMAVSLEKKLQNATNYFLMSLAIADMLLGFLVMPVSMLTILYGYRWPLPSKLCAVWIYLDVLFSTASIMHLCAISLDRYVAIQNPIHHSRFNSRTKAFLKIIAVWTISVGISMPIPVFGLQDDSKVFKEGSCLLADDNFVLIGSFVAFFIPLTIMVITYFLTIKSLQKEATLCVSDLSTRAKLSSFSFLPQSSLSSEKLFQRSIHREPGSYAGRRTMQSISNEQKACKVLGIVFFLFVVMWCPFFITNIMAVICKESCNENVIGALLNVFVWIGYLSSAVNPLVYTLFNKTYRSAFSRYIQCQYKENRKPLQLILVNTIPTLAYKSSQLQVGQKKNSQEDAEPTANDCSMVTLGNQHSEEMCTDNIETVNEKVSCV
Fh CTSL1 inh – Fasciola hepatica cathepsin L1 inhibitors, primary screen, counter-screen for PFM18AAP inhibitor project, biochemical, QFRET, fluorogenic peptide substrate | AID 1906, 2009 | 0.49% of 300,000 active | recombinant F. hepatica cathepsin L1, Z-Leu-Arg-MCA fluorescence | inhibition, % at 5.96 µM;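 active means inhibition above the mean of all tested compounds plus 3 SD, set per screening campaign, cut at about 17% in these data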;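 further: 0% = plate median of test compound wells and 100% = 1 µM Z-Phe-Ala-diazomethylketone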
HDAC3 inh – HDAC3 deacetylase inhibitors, primary screen, biochemical, fluorescence, cell-free homogeneous | Histone deacetylase 3 (Homo sapiens), O15379 | recombinant HDAC3, fluorogenic peptide/trypsin coupled | inhibition, % at 8.3 µM | 0.15% of 320,000 active | AID 2718, 2010; in the data active means inhibition above about 26%, passing the limit was not always enough
LANA-H2A inh – blockers of LANA interaction with H2A/H2B – biochemical, FP readout, HTS, primary screen; Protein LANA1 (Human herpesvirus 8 type P (isolate GK18)), Q9QR71; cell-free LANA-H2A/H2B peptide, fluorescence polarization; inhibition, % (concentration not given with the values); 0.6% of 320,000 active; in the data active means inhibition mostly above about 10%, no sharp cut-off; inactive means mostly below about 6.7%
* = called active by the depositor; ? = inconclusive; / = not tested or not shown; + = active, no number; ! = not confirmed by another sample. Hits are enriched below; roughly 1.7% of the tested compounds scored in any of these assays.

SMILES	m5-HT2A agonist	Fh CTSL1 inh	HDAC3 inh	LANA-H2A inh
CCOc1ccc2oc(-c3ccccc3)c(C(=O)N(C)C)c2c1	-4	0	-22	2
CC(C)CN(C(=O)c1ccc(F)cc1F)c1c(N)n(CC(C)C)c(=O)[nH]c1=O	3	3	-4	0
COc1ccc(C(=O)/C=C/Nc2ccc(S(=O)(=O)Nc3cc(OC)nc(OC)n3)cc2)c(OC)c1	-4	-2	-4	17*
CC(C)C[C@H](NC(=O)OC(C)(C)C)c1nnc(SCc2ccccc2)o1	-4	23*	11	3
N#CC1(NC(=O)COC(=O)c2cc([N+](=O)[O-])ccc2N2CCCC2)CCCCC1	-1	18*	-7	-3
Cc1cccc(C(=O)NCC(=O)OCC(=O)N(C)CC(=O)Nc2ccc(F)cc2)c1	-2	40*	0	4
COc1ccc(CSc2nnc(C)s2)cc1F	0	-5	8	+
CSc1ccccc1NC(=O)c1ccc([N+](=O)[O-])cc1	-7	-1	-5	-1
CSc1ccc(S(=O)(=O)N2c3ccccc3CC2C)cc1 (configuration not stated)	-4	-1	7	-1
O=C(OCc1c(-c2ccccc2)ncc2ccccc12)c1cccs1	2	/	1	-8
CCOC(=O)c1ccccc1NC(=O)COC(=O)C(CCSC)NC(=O)COc1ccccc1 (configuration not stated)	2	1	?	-1
CCN(CC)CCNC(=O)c1cc2c(-c3ccc(Cl)cc3)nn(C)c2s1	-12	-3	/	/
COc1ccc(NC(=S)Nc2ccc3nsnc3c2)cc1	5	99*	-1	-2
CC1=C(C(=O)OC(C)C)C(c2cncc(-c3ccc(F)cc3)c2)C(C#N)=C(N)O1 (configuration not stated)	-1	19*	-3	0
Cc1ccc(-n2c(C)cc(/C=N/NC(N)=S)c2C)cc1	4	31*	11	5
Cc1ccc(C(CCN(Cc2ccccc2)C(=O)c2ccco2)c2ccco2)cc1 (configuration not stated)	-3	4	-1	-4
O=C(NCc1ccccc1)c1cc(C2COCCN2C(=O)C/C=C/c2ccccc2)on1 (configuration not stated)	-2	/	/	/
C[C@H](NC(=O)Cc1cccc2ccccc12)C(=O)NCc1ccccc1	2	6	-3	16*
CCN(CC(=O)Nc1ccc(NC(C)=O)cc1)CC(=O)Nc1ccccc1C(=O)c1ccccc1	0	7	0	10*
CCCCCCCCN1C(=O)[C@H](CC(=O)N2CCC(c3ccccc3)CC2)C[C@@]2(C(=O)OC)CC(C)(C)CC=C12	3	/	/	/
O=[N+]([O-])c1cccc(S(=O)(=O)N2CN(c3ccc(Br)cc3)c3nc4ccccc4nc32)c1	-1	/	1	2
Cc1cn([C@H]2C[C@H](N=[N+]=[N-])[C@@H](CO)O2)c(=O)[nH]c1=O	3	-3	-2	15*!
Cc1csc(CCc2nc(C)cs2)n1	-5	4	-2	8.4*
CCCCCCCCN1C(=O)[C@H](CC(=O)N2CCCC2)C[C@@]2(C(=O)OCC)CCCC=C12	3	/	/	/
Cc1ccc(NC2=C(N3CCOCC3)C(=O)c3ccccc3C2=O)cc1	0	17*	3	3
SMILES	m5-HT2A agonist	Fh CTSL1 inh	HDAC3 inh	LANA-H2A inh
COCCNC(=S)N(CCO)Cc1cc2cc3c(cc2[nH]c1=O)OCCO3	-2	-2	32*	-7
O=C(CSc1nnc(-c2cccnc2)o1)Nc1cccc(F)c1	0	0	-1	1
CN1CCN(c2c([N+](=O)[O-])cnc3ccccc23)CC1	4	5	3	6
CN(C)S(=O)(=O)c1cccc(NC(=S)NCCCn2ccnc2)c1	1	17*	6	-1
CCOC(=O)N1CCN(C(=O)c2ccc3c(c2)N(C)C(=O)/C(=C\c2ccc(OCC)c(OC)c2)S3)CC1	5	20*	9	-2
CCCC(=O)n1nc(-c2ccco2)nc1SCc1ccccc1	-2	0	48*	2
O=C(CSc1ccccc1)NCC(c1ccco1)N1CCCCC1 (configuration not stated)	-7	/	6	28*
CCN(C(=O)Nc1ccccc1)c1ccccc1	7	0	-5	17*
CCOC(=O)C1(C)CCCN(C(=O)c2ccccc2F)C1 (configuration not stated)	-2	/	/	/
COc1ccc(CCN2C(=O)COc3ccccc3C2C(=O)Nc2c(C)cccc2C)cc1OC (configuration not stated)	0	/	/	/
NC(=O)c1ccccc1NC(=O)CCn1c(=S)oc2ccccc21	2	-3	3	1
COc1ccc(CN2CC(C(=O)NCCc3ccc(C)cc3)CC2=O)cc1 (configuration not stated)	-4	-3	-2	-3
O=C(Nc1ccccc1C(=O)NCCCN1CCOCC1)c1ccc(Cl)cc1	-4	0	-7	88*
CCN(CC)S(=O)(=O)c1ccc(C(=O)N2CCN=C2SCc2cccnc2)cc1	-1	-1	-3	26*
CC(C)C[C@H](NC(=O)c1[nH]cnc1C(=O)Nc1ccc(CNC(=O)OC(C)(C)C)cc1)C(=O)OCc1ccccc1	-3	5	3	0
COc1cccc(CNC(=O)C2CCCN(c3nc4ccccc4o3)C2)c1 (configuration not stated)	-4	-5	-3	14*
CN(Cc1ccccc1)C(=O)c1[nH]cnc1C(=O)N[C@@H](Cc1ccccc1)C(=O)OCc1ccccc1	23*	4	33*	-1
Cc1ccc(S(=O)(=O)N2[C@H](C(C)C)[C@H]3[C@H]4C(=O)N(c5ccccc5)C(=O)[C@H]4CC(=O)[C@H]3[C@@H]2c2ccccc2)cc1	-1	/	/	/
O=C1Nc2ccc(Br)cc2/C1=C/C(=O)c1ccc2c(c1)OCO2	3	-3	9	4
O=C(O)c1ccccc1NS(=O)(=O)c1cccc(-n2sc3ccccc3c2=O)c1	4	4	54*	3
CCCCn1nc(C(=O)NCC(=O)Nc2c(C)cccc2C)c2ccccc2c1=O	1	/	4	+
CC(=O)N(CCC(c1ccco1)C(C)C)Cc1ccc(OC(C)C)cc1 (configuration not stated)	-2	17*	-11	0
COc1cccc(NC(=O)c2cc3c(=O)n4ccccc4nc3n(CC(C)C)c2=N)c1	4	-5	-3	-2
Cc1ccn2cc(CCNS(=O)(=O)c3ccc4ccccc4c3)nc2c1	-3	30*	0	-6
S=C1NC2=C(CCCC2=C2SCCS2)C(c2ccccc2)N1 (configuration not stated)	5	0	95*	-1
O=C(Nc1ccc(Cl)cc1)Nc1nnc(SCc2ccc(Cl)cc2)s1	-2	-6	-1	8
COc1cc(NC(=O)CCc2nnc3ccc(N4CCN(c5cccc(OC)c5)CC4)nn23)cc(OC)c1	8	66*	-10	1
N/C(=N\OS(=O)(=O)c1ccc(Br)cc1)c1ccncc1	2	29*	4	-2

Source: PubChem
